High-throughput results deposited in PubChem BioAssay by National Center for Advancing Translational Sciences (NCATS).
Vif-APOBEC3F blk = blocks the Vif interaction with APOBEC3F | Potency, µM (titrated, usually from 46.1 µM) | 390,000 compounds, 0.2% hits | HeLa A3F-eYFP + Vif (tagged APOBEC3F with the HIV-1 protein that degrades it), YFP fluorescence increase; note: nearly all actives have a fitted effect of over 65% in size
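Fluorescence increase (Ex 488/Em 500-530) after overnight compound treatment at 37 deg C flags inhibition of Vif-driven A3F-eYFP loss in stable HeLa A3F-eYFP/Vif cells seeded overnight beforehand.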
Vif-APOBEC3G blk = inhibitors of Vif-APOBEC3G interaction; Q9HC16; HeLa A3G-eYFP + Vif (tagged APOBEC3G with the HIV-1 protein that degrades it), YFP fluorescence, overnight; Potency, µM (highest dose often 46.1 µM), actives largely listed as inhibitors; 410,000 compounds, 0.076% hits; AID 602310; note: nearly all actives have a fitted effect of over 60% in size
Target sequence (Q9HC16 whole entry, looked up): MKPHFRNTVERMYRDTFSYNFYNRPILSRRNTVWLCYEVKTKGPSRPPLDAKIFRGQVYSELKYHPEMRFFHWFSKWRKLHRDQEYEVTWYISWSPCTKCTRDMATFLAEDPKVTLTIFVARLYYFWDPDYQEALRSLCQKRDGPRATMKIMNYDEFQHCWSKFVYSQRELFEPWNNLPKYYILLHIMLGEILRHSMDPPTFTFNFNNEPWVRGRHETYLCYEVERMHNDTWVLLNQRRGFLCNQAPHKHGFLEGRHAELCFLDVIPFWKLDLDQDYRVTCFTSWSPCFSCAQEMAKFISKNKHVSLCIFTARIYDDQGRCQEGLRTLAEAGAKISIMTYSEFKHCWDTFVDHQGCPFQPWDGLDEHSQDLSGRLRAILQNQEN
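HeLa cells stably expressing Vif and C-terminally eYFP-tagged A3G, seeded overnight at 37 deg C, then exposed to compound by pintool overnight at 37 deg C. Rise in yellow fluorescence (Ex 488/Em 500-530, Acumen) marks blocked Vif-driven A3G degradation.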
SW480 rereplic = DNA re-replication induction in SW480 cells; SW480 DNA re-replication, Hoechst DNA content imaging, 48 h; Potency, µM (doses to about 46.1 µM), most hits filed as activators; 340,000 compounds, 1.8% hits; note: nearly all actives have a fitted effect of over 55% in size
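Treated cells incubate 48 hr (37 C, 5% CO2), are stained 40 min with Hoechst, and nuclear fluorescence is enumerated; a rise in nuclei with high DNA signal marks re-replication.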
IL-1B inflam inh = blocks inflammasome-driven IL-1 beta release; THP-1 LPS/ATP IL-1B secretion, AlphaLISA, 16 h; active compounds read low; activity change, % at 57.5 µM; 360,000 compounds, 4.7% hits; AID 743279; in the data active = activity change below about -50%; inconclusive = mostly about -30% to -49%
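Secreted IL-1B measured by AlphaLISA bead assay after 16 h compound exposure of THP-1 cells; compounds (final up to 57.5 uM) added 1 h before LPS (250 ng/mL) and ATP (1.25 mM) stimulation; lower signal means less secretion.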
Giardia killer = Giardia lamblia killing; Giardia lamblia trophozoite viability; activity change, % at 7.66 µM, hits read low; 340,000 compounds, 0.15% hits; in the data active = activity change below about -80%; inconclusive = between about -30% and that limit;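 note: parasites exposed to compound for two days anaerobically before the ATP read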
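Luminescent ATP signal served as the viability read-out, measured 15-30 min after adding ATP detection reagent to trophozoites that had been incubated with compounds for 48 hrs at 37 deg C anaerobically at 100 cells/well.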
MCF10A rerep = DNA re-replication induction in MCF 10a cells; MCF 10A DNA re-replication, Hoechst nuclear intensity, 48 h; Potency, µM (series often up to 46.1 µM), hits mostly activators; 350,000 compounds, 2.9% hits; AID 624296; note: nearly all actives have a fitted effect of over 50% in size
A number is an active result; 0 = inactive; ? = inconclusive; - = no result given; ! = not active in a repeat; [ ] = dose if it differs, or a comment. Sampled rows, rich in hits. Any-hit rate of the full collection: about 6.9%. Unless noted, calls come from the whole dose curve; as a rule, active = well fitted curve in the direction sought with a large enough effect; inconclusive = small, poorly fitted or top-dose-only effect, or another doubt; inactive = no such curve, though single readings can be large; an effect the other way counts as inactive or inconclusive.

SMILES | Vif-APOBEC3F blk | Vif-APOBEC3G blk | SW480 rereplic | IL-1B inflam inh | Giardia killer | MCF10A rerep
CCCCCCCCCCOC(=O)Cn1c(COc2ccc(OC)cc2)[n+](C)c2ccccc21 | 0 | 0 | ? | -107.9! | 0 | 6.51µM!
COc1cc(SC)ccc1C(=O)Nc1ccc(S(=O)(=O)Nc2nccc(C)n2)cc1 | 0 | 0 | - | - | - | -
COC(=O)c1cc2oc3ccccc3c2n1CC(=O)Nc1cc(OC)cc(OC)c1 | 0 | 0 | - | - | - | -
CC(C)c1onc(C(=O)N2CCCCC2)c1[N+](=O)[O-] | 0 | 0 | 0 | -65.2 | 0 | 0
CCOC(=O)c1ccc(N=Nc2c(C)c(C#N)c(O)[nH]c2=O)cc1 | 10µM | 0 | 0 | 0 | 0 | 0
COc1ccc(C2c3c(oc4ccc(F)cc4c3=O)C(=O)N2Cc2ccc3c(c2)OCO3)cc1 (centres undefined) | 0 | 0 | - | - | - | -
COc1ccc(CNC(=O)CCc2c(C)nc3nc(CNC(=O)OC(C)(C)C)nn3c2C)cc1 | 0 | 0 | - | - | - | -
CC1COc2ccccc2N1S(=O)(=O)c1ccc(Cl)cc1 (centres undefined) | 0 | 0 | ? | 0 | 0 | 21µM
S=C(NNc1cccc(Cl)c1)NC1CCCCC1 | ? | 0 | ? | -108.0 | 0 | ?
Cc1ccc(S(=O)(=O)c2nc(-c3ccccc3Cl)oc2N2CCN(C)CC2)cc1 | 0 | 0 | ? | -66 | 0 | 0
CCS(=O)(=O)C1=NN2C(=N)/C(=C\c3ccc(OCCOc4cccc(OC)c4)c(OC)c3)C(=O)N=C2S1 | 0 | 0 | 0 | 0 | 0 | ?
CCCN1C(=O)/C(=C\C=C2\N(CC)c3ccccc3C2(C)C)SC1=S | 3.55µM | ? | 0 | 0 | 0 | 0
O=[N+]([O-])c1cc(C(F)(F)F)ccc1NC1CCN(Cc2ccccc2)CC1 | 0 | 0 | 0 | -55 | 0 | 0
CN(C)S(=O)(=O)c1ccc2[nH]cc(/C=C/c3nc4ccccc4c(=O)n3-c3ccccc3)c2c1 | 0 | 0 | 3.3µM | 0 | 0 | ?
CCC[C@@H](CN[C@@H](CNC)C(C)C)NCCCCc1ccccc1 | 0 | 0 | 0 | 0 | 0 | 0
Cc1ccc(CN2CCN(/N=C\c3cccc([N+](=O)[O-])c3)CC2)cc1 | 0 | 0 | 0 | -61.6 | 0 | 0
Cc1[nH]n(-c2ccccc2)c(=O)c1/C=N/NC(=O)c1ccccc1F | ? | 0 | 2.31µM | 0 | 0 | ?
Cc1oc(-c2ccccc2Cl)nc1CS(=O)(=O)CC(=O)NCc1ccc(F)cc1 | 0 | 0 | - | - | - | -
COc1ccc(S(=O)(=O)c2c(Nc3ccc(C)cc3C)sc(C(=O)c3ccc(F)cc3)c2N)cc1 | 0 | 0 | - | - | - | -
CCCCNC(=O)COC(=O)c1c2c(nc3ccccc13)/C(=C/c1cccs1)CC2 | ? | 0 | 5.2µM | 0 | 0 | 3.3µM
CCc1ccc(-n2c(CCC(=O)O)ccc2-c2cccs2)cc1 | 0 | 0 | - | - | - | -
COc1cc(/C=C(\C#N)C(=O)N2CCOCC2)ccc1OCc1ccccc1 | 0 | 0 | 0 | 0 | 0 | 0
COc1cc(C(=O)Nc2nc(C)c(Cc3ccc4c(c3)OCO4)s2)cc(OC)c1OC | 0 | ? | 5.8µM | 0 | 0 | 2.6µM
Cc1ccc(-c2nc(N3CCN(C)CC3)c3ccccc3n2)cc1 | 0 | 0 | ? | ? | 0 | 0
COc1cccc(NC(=O)CN2C(=O)c3cccc4cccc2c34)c1 | 0 | 0 | - | - | - | -
SMILES | Vif-APOBEC3F blk | Vif-APOBEC3G blk | SW480 rereplic | IL-1B inflam inh | Giardia killer | MCF10A rerep
Cc1ccc(Nc2cc(C)nc3ccccc23)c(C)c1 | 0 | 0 | 0 | -95 | 0 | 0
Cc1ccc(C)c(S(=O)(=O)c2cn(Cc3ccccc3)c3cc(N4CCCC4)c(F)cc3c2=O)c1 | 0 | 0 | - | - | - | -
CCOC(=O)c1[nH]c2ccc(OC)cc2c1NC(=S)N1CCN(c2cccc(C)c2C)CC1 | 0 | ? | ? | 0 | 0 | 15µM
COC(=O)C(C)Nc1cccc(Br)c1 (centres undefined) | 0 | 0 | ? | 0 | 0 | 0
CCOc1cc(CNC(=O)C2COc3ccccc3C2)cc(OCC)c1OCC (centres undefined) | 0 | 0 | - | - | - | -
CCC(C(=O)Nc1cccc(C#N)c1)n1nc(-c2ccccc2)ccc1=O (centres undefined) | 0 | 0 | - | - | - | -
COc1ccc(C(C#N)=Cc2ccc(NC(C)=O)cc2)cc1 | 0 | 0 | ? | 0 | 0 | 16µM
CCn1c2ccccc2c2cc(NC(=O)CSc3nnc(-c4cccc(C)c4)o3)ccc21 | 0 | 0 | ? | 0 | 0 | ?
O=C(N/N=C/c1ccc([N+](=O)[O-])o1)C(O)c1ccccc1 (centres undefined) | 0 | 0 | ? | 0 | -84 | 12µM
COc1cc(-c2noc(C)c2C#Cc2nccn2C)cc(OC)c1OC | 0 | ? | ? | 0 | 0 | 16.4µM
O=C(Cn1c(=O)n2nc(-c3ccccc3)nc2c2ccccc21)Nc1ccccc1C(F)(F)F | 0 | 0 | - | - | - | -
c1ccc(-c2c3ccccc3nc3[nH]c4ccccc4c23)cc1 | 0 | 0 | 12µM | 0 | 0 | ?
COc1ccc(NC(=O)CN2C(=O)COc3ccc(S(=O)(=O)N4CCCCC4)cc32)c(OC)c1 | 0 | 0 | 0 | -54 | 0 | 0
CCOC(=O)c1ccc(NC(=O)c2cc3cc(C)ccc3n2C)cc1 | 0 | 0 | - | - | - | -
Cc1cc(C)cc(NC(=O)Cn2c(C)cc(C)c(C#N)c2=O)c1 | 0 | 0 | - | - | - | -
CCN(CC)CCOc1c(Br)ccc2c1sc1nc3n(c(=O)c12)CCC3 | - | 0 | 0 | -64 | 0 | ?
Nc1cccnc1S(=O)(=O)c1ccccc1 | 0 | 0 | 0 | 0 | 0 | 0
CSCCC(NS(=O)(=O)c1cccs1)C(=O)NCc1ccc(C)cc1 (centres undefined) | 0 | 0 | 0.16µM | 0 | 0 | 0
COc1cc(OC)c2cc(C(=O)N/N=C/c3cccc(OC)c3O)[nH]c2c1 | 0 | ? | 3.3µM | 0 | 0 | 0
Cc1nn(-c2ccccc2)c2c1cc1c(=O)[nH]c(=O)nc-1n2-c1cccc(C(F)(F)F)c1 | 0 | 0 | - | - | - | -
CCOc1ccc2c(c1)c(=O)c(C(=O)c1ccc(CC)cc1)cn2CC(=O)Nc1ccccc1OC | 0 | 0 | - | - | - | -
O=C(NC1=C(Nc2ccc(Cl)cc2)C(=O)c2ccccc2C1=O)c1ccccc1 | 0 | 0 | ? | ? | 0 | 0
Cc1ccc(-n2c(=O)c3c(cnn3C)n(CC(=O)Nc3cc(C)ccc3C)c2=O)cc1 | 0 | 0 | - | - | - | -
CCC1SC2=NC(C)=C(C(=O)OCC(C)C)C(/C=C/c3ccccc3OC)N2C1=O (centres undefined) | 0 | 0 | ? | 0 | 0 | 0
COc1ccc(CN(Cc2ccccc2)C(=O)Nc2ccccc2)cc1COc1ccc(NC(C)=O)cc1 | - | - | - | - | 0 | -
